High-throughput results deposited in PubChem by National Center for Advancing Translational Sciences (NCATS).
SMN2 splice enh – enhancers of SMN2 splice variant expression. HEK293 SMN2-luciferase splicing reporter, luminescence, 30-36 h. Potency, µM (titrated, usually from 46.1 µM), actives largely listed as activators. 2.8% of 210,000 active. AID 1458; further: nearly all actives have a fitted effect of over 55% in size
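qHTS luciferase splicing reporter: luminescence rises when SMN2 exon 7 is included in transfected HEK293 cells. Compound exposure lasted 30-36 h at 37C, with 4.5 mM final sodium butyrate as control, followed by a ONE-Glo read.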
Rab9 prom act – activators of Rab9 promoter; 2.8% of 320,000 active; Huh7 Rab9 promoter-luciferase reporter, luminescence, 24 h; AID 485297; Potency, µM (doses to about 9.22 µM), actives largely listed as activators; further: nearly all actives have a fitted effect of over 60% in size
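Luciferase signal after 10 min detection reagent at ambient indicates Rab9 promoter upregulation; stably transfected Huh7 cells were treated 24 h with compound in DMSO at 37 °C, 5% CO2.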
ELG1 genotoxic – genotoxicity induction in ELG1-luciferase HEK293T cells | HEK293T ELG1-luciferase reporter, luminescence, 16 h | Potency, µM (series often up to 46 µM), most hits filed as activators | 1.3% of 330,000 active; further: nearly all actives have a fitted effect of over 60% in size
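Screening used a luciferase reporter fused to human ELG1 in HEK293T cells. Luminescence was read on a CCD plate imager after 16 hr exposure and 30 min ONE-Glo incubation.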
NPC1 prom act – activates the NPC1 promoter; Huh7 NPC1 promoter luciferase reporter, 24 h; Potency, µM (highest dose often 9.22 µM), most hits filed as activators; 2.4% of 320,000 active; further: nearly all actives have a fitted effect of over 60% in size
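Huh7 reporter cells (NPC1 promoter driving luciferase) are dosed with compound for 24 h at 37 °C, 5% CO2; luciferase detection reagent is then added and luminescence measured after 10 min at ambient temperature.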
FLuc counter – inhibits or activates purified firefly luciferase, miR-21 counter-screen; P08659; purified FLuc, Km substrates, luminescence inhibition; Potency, µM (top dose mostly 57.5 µM), usual class: inhibitors; 6.9% of 360,000 active; further: nearly all actives have a fitted effect of over 55% in size
Target sequence (P08659 whole entry, looked up): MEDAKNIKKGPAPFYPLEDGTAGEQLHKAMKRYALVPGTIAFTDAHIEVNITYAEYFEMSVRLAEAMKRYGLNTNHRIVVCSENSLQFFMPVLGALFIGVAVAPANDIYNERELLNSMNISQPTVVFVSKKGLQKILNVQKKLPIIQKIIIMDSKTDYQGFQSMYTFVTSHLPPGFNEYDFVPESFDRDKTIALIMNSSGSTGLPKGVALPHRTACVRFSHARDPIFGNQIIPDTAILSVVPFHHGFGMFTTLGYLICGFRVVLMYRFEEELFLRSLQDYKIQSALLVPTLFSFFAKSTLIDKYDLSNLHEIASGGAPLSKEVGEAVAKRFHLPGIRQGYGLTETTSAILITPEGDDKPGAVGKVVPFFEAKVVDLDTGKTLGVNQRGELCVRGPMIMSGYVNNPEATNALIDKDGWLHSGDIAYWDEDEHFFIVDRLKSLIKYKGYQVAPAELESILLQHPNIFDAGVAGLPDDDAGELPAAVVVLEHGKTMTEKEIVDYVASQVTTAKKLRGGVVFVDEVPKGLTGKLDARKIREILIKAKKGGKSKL
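Biochemical qHTS of compounds, final roughly 60 µM downward over six points, against 10 nM purified firefly luciferase using Km concentrations of substrates (10 uM D-luciferin, 10 uM ATP) in Tris acetate pH 7.5 buffer; luminescence output.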
Luc counter – Kinase-Glo luciferase inhibition (counter-screen) | Kinase-Glo luciferase, ATP luminescence, 8 min | Potency, µM (series often up to 38.3 µM), actives largely listed as inhibitors | 0.28% of 200,000 active | AID 1379; further: nearly all actives have a fitted effect of over 60% in size
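Light output from Kinase-Glo luciferase with luciferin and 10 uM ATP in 50 mM imidazole pH 7.2, KCl, MgCl2, Tween 20, BSA; compound pin-delivered, 8-min ambient incubation, then luminescence read.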
A number is an active result; 0 = inactive; ? = inconclusive; - = not tested or not shown; [ ] = dose if it differs, or a comment. Shown are actives, neighbours in structure and some others; about 7.5% of the full set was active somewhere. The call rests on the fitted dose curve; in most records, active means well fitted curve in the direction sought with a large enough effect; inconclusive means small, poorly fitted or top-dose-only effect, or another doubt; inactive means no such curve, though single readings can be large; an effect the other way counts as inactive or inconclusive.

SMILES	SMN2 splice enh	Rab9 prom act	ELG1 genotoxic	NPC1 prom act	FLuc counter	Luc counter
CCOc1ccc2nc(N3C(=O)/C(=C/c4ccc(Cl)cc4)NC3=S)sc2c1	0	0	0	0	9.5µM	0
Cc1ccc(NC(=O)CNC(C)c2ccccc2)cc1 (stereo not given)	-	0	0	0	?	-
CCC(Sc1nncn2c1cc1oc(C)cc12)C(=O)Nc1ccc(F)cc1 (stereo not given)	-	-	-	-	0	-
Cc1cccc(N2CSC3=C(C#N)C(c4ccc(C)o4)CC(=O)N3C2)c1 (stereo not given)	0	0	?	0	17µM	0
O=C(Nc1cccnc1)Nc1cccc([N+](=O)[O-])c1	-	0	0	0	0	-
O=C(Nc1ccc(S(=O)(=O)N2CCCCC2c2cccnc2)cc1)c1ccc(F)cc1 (stereo not given)	-	-	-	-	0	-
COc1cccc(C(=O)NC2C(=O)N3C(C(=O)O)=C(COC(C)=O)CSC23)c1 (stereo not given)	-	0	0	0	21µM	-
CN(C)c1ccc(/C=C/c2noc(-c3ccccc3O)n2)cc1	0	-	-	-	0.675µM	-
O=C1c2ccccc2S(=O)(=O)N1Cc1ccccc1[N+](=O)[O-]	-	0	0	0	0	-
O=C(NCCc1ccc(Cl)cc1)c1ccc2c(c1)OCO2	-	1.78µM	?	1.78µM	12µM	-
Cc1cc(N=Nc2ccc(C)c(N=Nc3cc(C)c(N)cc3N)c2)c(N)cc1N	-	2.8µM	2.3µM	2.8µM	0.54µM	-
COc1ccc(/C=N/c2nc3ccccc3n2C)cc1OC	0	0	0	0	0.76µM	?
O=C(N/N=C/c1cccnc1)c1cc(-c2ccccc2)nc2ccccc12	-	0	0	0	10.7µM	-
COc1ccccc1-c1cc(C(=O)NCc2ccc(Cl)cc2)no1	0	0	0	0	?	0
CN(Cc1ccccc1)C(=O)CN(c1ccc(F)cc1)S(=O)(=O)c1ccc2c(c1)OCCO2	0	0	0	0	0	0
COc1cc(/C=C/C(=O)N2CC(C)OC(C)C2)cc(OC)c1OC (stereo not given)	-	0	0	0	0	-
Nc1sc(-c2ccccc2)c(Cc2ccccc2)c1C(=O)O	0	0	0	0	17µM	0
Cc1ccc(-c2cc(N)n(-c3ccc(F)cc3)n2)cc1	13µM	3.5µM	23µM	?	9.5µM	0
CC1CCN(C(=O)c2cc3ccccc3c(=O)o2)CC1	0	0	0	0	?	0
Cc1ccc(NC(=O)Nc2cccc(F)c2)nc1	-	?	?	?	6.7µM	-
O=C(CSc1ccc(-c2ccccn2)nn1)Nc1ccc(F)c(F)c1	-	0	?	0	13.5µM	-
CC(=O)N1CCC(C(=O)Nc2ccc(S(=O)(=O)NCCc3ccccc3)cc2)CC1	-	0	0	0	0	-
Cc1c(-c2nc(N)nc(Nc3ccccc3F)n2)oc2ccccc12	11.2µM	0.891µM	3.98µM	1.58µM	3.01µM	0
CCOC(=O)C1CCN(C(=O)C2CCN(c3nc4ccc(OC)cc4s3)CC2)CC1	0	0	0	0	15µM	0
Oc1[nH]c2ccccc2c1N=Nc1ccccc1F	22µM	?	?	?	?	0
SMILES	SMN2 splice enh	Rab9 prom act	ELG1 genotoxic	NPC1 prom act	FLuc counter	Luc counter
C#Cc1cccc(NC(=O)c2ccc3c(c2)C(=O)N(Cc2cccnc2)C3=O)c1	-	0	0	0	13µM	-
CC(C)Oc1ccc(/C(O)=C2/C(=O)C(=O)N(CCN(C)C)C2c2ccco2)cc1 (stereo not given)	0	?	?	0	21.3µM	0
Ic1ccc(N2CCN(Cc3c[nH]c4ncccc34)CC2)cc1	0	0	0	0	?	0
Cc1ccc(CN(C(=O)COc2cccc([N+](=O)[O-])c2)c2ccccn2)o1	-	-	-	-	0	-
O=C(Oc1ccc2c3c(c(=O)oc2c1)CCCC3)c1cccs1	0	0	0	0	16.9µM	0
C/C(=N/NC(=O)c1ccc(Cn2cccn2)o1)c1cccc(NC(=O)c2ccncc2)c1	-	0	0	0	?	-
COc1ccc(N2C(=O)CSC23C(=O)N(CC(=O)Nc2ccccc2F)c2ccccc23)cc1 (stereo not given)	-	-	-	-	0	-
CCCc1ccc(-c2ccc(-c3noc(-c4ccncc4)n3)cc2)nc1	-	0	0	0	?	-
Cc1nc(C)c(C(=O)Nc2ccc(Oc3ccccc3)cc2)o1	0	0	0	0	24µM	0
CCOC(=O)c1c(C)[nH]c(C(=O)COC(=O)c2oc3ccccc3c2C)c1C	0	0	0	0	0	0
